From PubChem
In the library only some 1.2% were active in any assay of this set; here they are far more common.
TLR9-MyD88 block = TLR9-MyD88 interaction inhibition; Q9NR96+Q99836; CHO BLA complementation TLR9-MyD88, CCF4 FRET ratio; inhibition, % at 4.98 µM; 340,000 compounds, 0.21% hits;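 active = inhibition above the mean over all tested compounds plus 3 SD, cut at about 21% in these data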;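 also: 0% = DMSO only wells and 100% = clavulanate BLA inhibitor control wells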
Neddylation inh = cullin neddylation inhibition | TR-FRET cullin neddylation, biochemical | inhibition, % at 25 µM | 360,000 compounds, 0.58% hits; in the data active = inhibition above about 36%
NOD2 RIPK2 PPI = NOD2-RIPK2 protein interaction inhibition; inhibition, % at 4.98 µM; AID 624267; O43353; 360,000 compounds, 0.38% hits; CHO BLA complementation NOD2-RIPK2, CCF4 ratio; in the data active = inhibition above about 21%;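 also: 0% = vehicle only and 100% = reference blocker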
TLR4 MyD88 comp = inhibitors of human TLR4-MyD88 binding. O00206+Q99836. HeLa CL3-4 TLR4/MyD88 BLA complementation, FRET ratio. inhibition, % at 8.4 µM. 200,000 compounds, 0.18% hits; in the data active = inhibition above about 25%;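 also: 0% = vehicle and 100% = reference inhibitor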
NPR2 activator = GC-B (human) receptor activation; P20594; HEK293-GC-B cells, CNP EC30, cGMP TR-FRET; 0% at EC30 CNP, 100% saturating CNP; activation, % at 10 µM; 370,000 compounds, 0.11% hits; AID 1920062;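 active = activation at 10 µM reaching about 35% in either raw or pattern-adjusted values, limit read from the data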
Target sequence (P20594 whole entry, looked up): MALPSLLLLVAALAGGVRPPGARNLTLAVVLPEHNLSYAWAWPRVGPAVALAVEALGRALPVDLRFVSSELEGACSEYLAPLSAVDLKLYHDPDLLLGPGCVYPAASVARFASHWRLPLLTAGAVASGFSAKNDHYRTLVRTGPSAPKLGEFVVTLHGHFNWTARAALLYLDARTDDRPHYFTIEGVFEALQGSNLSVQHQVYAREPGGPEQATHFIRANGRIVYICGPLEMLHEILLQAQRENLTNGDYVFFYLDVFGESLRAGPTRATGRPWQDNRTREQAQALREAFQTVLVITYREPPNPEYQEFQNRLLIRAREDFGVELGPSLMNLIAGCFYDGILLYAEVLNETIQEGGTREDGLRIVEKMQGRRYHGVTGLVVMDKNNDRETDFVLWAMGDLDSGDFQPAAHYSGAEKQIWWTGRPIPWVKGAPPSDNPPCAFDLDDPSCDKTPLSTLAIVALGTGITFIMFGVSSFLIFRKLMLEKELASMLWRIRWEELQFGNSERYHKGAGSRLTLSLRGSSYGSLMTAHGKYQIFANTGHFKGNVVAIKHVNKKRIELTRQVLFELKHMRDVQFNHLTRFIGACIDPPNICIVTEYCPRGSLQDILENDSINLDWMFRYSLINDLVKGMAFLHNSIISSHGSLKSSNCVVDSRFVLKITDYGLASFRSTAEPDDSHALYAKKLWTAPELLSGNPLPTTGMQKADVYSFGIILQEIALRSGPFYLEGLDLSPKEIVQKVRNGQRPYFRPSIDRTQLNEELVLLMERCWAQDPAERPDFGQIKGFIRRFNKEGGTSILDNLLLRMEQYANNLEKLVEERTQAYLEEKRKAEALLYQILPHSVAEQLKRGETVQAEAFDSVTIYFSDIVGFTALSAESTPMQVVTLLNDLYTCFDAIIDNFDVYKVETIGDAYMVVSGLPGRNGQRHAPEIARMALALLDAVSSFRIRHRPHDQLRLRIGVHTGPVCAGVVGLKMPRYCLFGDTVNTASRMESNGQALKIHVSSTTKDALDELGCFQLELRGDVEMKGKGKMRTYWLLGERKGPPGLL
GC-A act = GC-A (human) enzyme activation | HEK293 GC-A cells, cGMP TR-FRET, EC30 ANP; 0% at EC30 ANP, 100% saturating ANP | activation, % at 10 µM | 370,000 compounds, 0.14% hits; in the data active = activation above about 40%
Neddyl conf = cullin neddylation inhibition, confirmation; shares compounds with Neddylation inh; TR-FRET cullin neddylation biochemical assay; calls only at 25 µM; 1,800 compounds, 13% hits; AID 652217; in the data active = inhibition above about 40%;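 also: neddylation substrate is the cullin 1 ring ligase complex with SKP2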
* = called active by the depositor; i = inactive; nt = not tested or not shown; + = active, no number.

SMILES | TLR9-MyD88 block | Neddylation inh | NOD2 RIPK2 PPI | TLR4 MyD88 comp | NPR2 activator | GC-A act | Neddyl conf
CCOCCCNC(=O)/C(C#N)=C/c1ccc(-c2ccc(S(=O)(=O)N3CCOCC3)cc2)o1 | 0 | -3 | 6 | -4 | nt | nt | nt
COc1ccc(/C=N/Nc2ccc(C(=O)O)cc2)c(OC)c1OC | -3 | 3 | -5 | nt | -6 | -2 | nt
C=CCOc1ccc2c(CC)cc(=O)oc2c1C | -1 | 42* | -10 | 7 | -4 | 2 | nt
Cc1ccc2nc(NCCCN3CCOCC3)c(C=NCCCN3CCOCC3)c(=O)n2c1 | -13 | 42* | -7 | 6 | -9 | 8 | i
O=C1CC(c2ccc(O)cc2)Oc2cc(O)cc(O)c21 (configuration not stated) | -2 | 2 | -5 | 2 | -1 | 3 | nt
Cc1ccccc1-c1cc(C(=O)NCc2cccc(Br)c2)n(CC2CC(c3cccnc3)=NO2)n1 (configuration not stated) | 4 | -20 | 0 | nt | 1 | -2 | nt
N/C(=N\OC(=O)c1ccc(Cl)c([N+](=O)[O-])c1)c1ccccc1 | 4 | -13 | 6 | nt | -4 | 46* | nt
Cc1cnc(NC(=O)CSc2nnc(COc3c(C)cccc3C)o2)s1 | -3 | -3 | -3 | -20 | 97* | 1 | nt
COc1ccc2cc(C(=O)C3CCCN(C(=O)/C=C/c4ccccn4)C3)ccc2c1 (configuration not stated) | -3 | 53* | 2 | 3 | -3 | -2 | i
COc1cccc(-n2nc(C(N)=O)c(O)cc2=O)c1 | 0 | 8 | 2 | 3 | 6 | -1 | nt
COc1ccccc1N(C(=O)c1snc(C(N)=O)c1N)C(C(=O)NC1CCCC1)c1ccco1 (configuration not stated) | -10 | 43* | -11 | -9 | -14 | -24 | +
COc1ccc(OC)c(N=c2oc3cc(O)ccc3cc2C(N)=O)c1 | -31 | nt | -26 | -3 | 0 | 56* | nt
Cc1ccccc1CN1CCCCC(NC(=O)c2ccccc2)C1=O (configuration not stated) | nt | nt | nt | nt | -1 | -1 | nt
CN(C)c1ccc(-c2[nH][nH]c(=O)c2NC(=O)c2ccccn2)cc1 | nt | 45* | 5 | nt | -4 | -1 | i
O=C(COC(=O)C1CC2CCCC(C1)C2=O)NNC(=O)c1ccccc1Br (configuration not stated) | -13 | -18 | 0 | nt | 4 | 2 | nt
COc1ccc(Cl)cc1NC(=O)c1nnn(CC(=O)Nc2ccc(C)c(C)c2)c1N | -2 | 44* | -10 | nt | -6 | -1 | i
CCc1ccc(-c2csc(NC(=O)C3CC(=O)N(c4ccc5c(c4)OCCO5)C3)n2)cc1 (configuration not stated) | 11 | 53* | -4 | 2 | -1 | 3 | i
COc1ccc(-c2cnc3c(NC(C)=O)cc(-c4cc(F)ccc4OC)cn23)cc1OC | nt | 44* | -12 | nt | 17 | 13 | i
Cc1csc(N2CCN(c3cc4c(cc3Cl)nc(-c3ccncc3)n4CCCN3CCCC3)CC2)n1 | -3 | 30* | 3 | nt | 3 | 3 | i
O=C(NCc1ccco1)c1cnn2c(C(F)(F)F)cc(-c3ccccc3)nc12 | 0 | 42* | -3 | 3 | 3 | 4 | i
O=C(CSc1nnc(-c2ccco2)n1-c1ccc(Cl)cc1)Nc1ccccc1-c1ccccc1 | nt | nt | nt | nt | -20 | -18 | nt
CCCCCC(=O)N/N=C/c1ccc(N(C)C)cc1 | 1 | 42* | 3 | -12 | -2 | -1 | nt
Cc1ccc(C(=O)CSc2nnc(-c3ccccn3)n2-c2ccccc2)cc1 | nt | nt | nt | nt | 1 | -2 | nt
CCCN(CCC)CCCNC(=O)c1cn(CCOC)c(=O)c2c1c1ccccc1n2C | 1 | 38* | -1 | -1 | -12 | -5 | i
O=[N+]([O-])c1nn(-c2ccc(Cl)cc2)n(O)c1=NCc1cccnc1 | -12 | -36 | -10 | -11 | -7 | 41* | nt
CCCCN(C)C(=O)C1CCC(CNS(=O)(=O)c2ccc3c(c2)CC(C)N3C(=O)C2CC2)CC1 (configuration not stated) | -5 | -2 | 4 | nt | 6 | 4 | nt
c1ccc2c(c1)ccc1ccccc12 | -10 | -4 | -11 | nt | -7 | -4 | nt
COc1ccc(C=C2C(=O)OC(C)(C)OC2=O)cc1OC | -2 | -2 | -5 | nt | 3 | 10 | nt
